Test results: PubChem BioAssay AID488975 (Johns Hopkins Ion Channel Center, 2010)
Among all 310,000 compounds or so, about 2,600 (0.84%) were called active.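 Rule for the calls: active = B-score over 3 SD under the library average, and starting fluorescence ratio not unusually high; inactive = the rest.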 Many of the other results were omitted from the sample, so actives are more common in it than they were.

target: High affinity choline transporter 1 (Homo sapiens) (UniProt Q9GZV3); experiment: inhibitors of human choline transporter CHT (AID 488975); conditions: CHT-expressing cells, membrane potential dye, choline response, at 10 µM; hits give low values;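 for B-score: choline stimulus applied at its EC90 after an EC20 pre-addition; B-score computed on integrated fluorescence ratio after choline addition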
Sequence (Q9GZV3 whole entry, looked up): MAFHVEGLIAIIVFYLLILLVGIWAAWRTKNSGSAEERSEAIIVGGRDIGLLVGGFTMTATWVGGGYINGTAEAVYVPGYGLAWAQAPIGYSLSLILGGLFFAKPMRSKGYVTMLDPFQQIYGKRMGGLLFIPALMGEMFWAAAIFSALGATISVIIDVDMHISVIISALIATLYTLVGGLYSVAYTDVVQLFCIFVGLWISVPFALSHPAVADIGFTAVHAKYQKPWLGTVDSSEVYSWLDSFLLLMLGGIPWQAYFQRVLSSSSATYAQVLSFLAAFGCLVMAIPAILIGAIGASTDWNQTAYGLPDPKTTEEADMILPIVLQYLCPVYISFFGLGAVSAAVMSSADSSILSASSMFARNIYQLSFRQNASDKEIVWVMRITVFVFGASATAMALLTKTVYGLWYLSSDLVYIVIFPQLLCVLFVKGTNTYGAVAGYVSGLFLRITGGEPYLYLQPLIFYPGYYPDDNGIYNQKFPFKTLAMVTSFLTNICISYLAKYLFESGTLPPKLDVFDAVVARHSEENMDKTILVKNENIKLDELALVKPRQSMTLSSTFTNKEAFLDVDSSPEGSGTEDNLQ

For `CN(C)c1ccc(C2N(C)C(=O)c3ccccc3N2C)cc1` (stereo not given), which B-score is on record?
The B-score was “inactive”.

Which B-score does the source give for `CCN1CCN(c2ccc(S(=O)(=O)N3CCCCC3)cc2NC(=O)c2cccc(NC(C)=O)c2)CC1` here?
The B-score was “inactive”.

For `Cc1ccc(S(=O)(=O)N2[C@@H](c3cccc(Cl)c3)C(C(=O)O)=CC[C@H]2c2ccc(Cl)c(Cl)c2)cc1`, which B-score is on record?
Its B-score is “inactive”.

`Cc1cc(NC(=O)Cn2nc(C(F)(F)F)c3c2CCCC3)no1` was tested. Which B-score did it give?
The B-score was “inactive”.

`CCOC(=O)C1(CCOC)CCN(Cc2ccc(C(=O)OC)cc2)CC1` was tested. Which B-score did it give?
The B-score was -7.63 (active).

How did the B-score turn out when `CN1C(=O)/C(=C/c2ccc(C(=O)NC3CCCC3)cc2)Oc2ccccc21` was run?
Its B-score is “inactive”.

Which B-score does the source give for `COc1ccc2oc(C(=O)OCC(=O)N(CC(C)C)c3c(N)n(Cc4ccccc4)c(=O)[nH]c3=O)c(C)c2c1` here?
Its B-score is “inactive”.

How did the B-score turn out when `CCC1(c2ccccc2)NC(=O)N(CC(=O)Nc2ccccc2C(=O)NC2CCCC2)C1=O` (stereo not given) was run?
The B-score was “inactive”.

Which B-score does the source give for `O=S(=O)(c1cccc(-c2nnc(SC(F)F)n2-c2ccccc2)c1)N1CCCCC1` here?
Its B-score is -6.54 (active).

`CNCC(O)c1ccc(O)c(O)c1` (stereo not given) was tested. Which B-score did it give?
Its B-score is -5.02 (active).

Which B-score does the source give for `CCCCCn1c(=O)c(C(=O)OCC)c(Cl)c2ccccc21` here?
Its B-score is -5.74 (active).

With `CC(C)Oc1ccc(CCC(=O)NNC(=S)NCc2ccccc2)cc1` as the compound, how does the B-score read?
Its B-score is “inactive”.

For `O=C(NNC(=S)NCc1ccco1)C(c1ccccc1)c1ccccc1`, which B-score is on record?
The B-score was “inactive”.

For `CCC(=O)Nc1nnc(S(=O)(=O)N(CC(C)C)c2ccccc2)s1`, which B-score is on record?
The B-score was -5.75 (active).

`CC(C)CN(C(=O)COC(=O)c1ccc(Cl)c(N)c1)c1c(N)n(Cc2ccccc2)c(=O)[nH]c1=O` was tested. Which B-score did it give?
Its B-score is “inactive”.

For `COc1cc(N)c(Cl)cc1C(=O)OCC(=O)c1ccc2c(c1)NC(=O)CO2`, which B-score is on record?
The B-score was “inactive”.

How did the B-score turn out when `Cc1sc2c(c1C)c(=O)n(-c1ccccc1)c(=O)n2CC(=O)NCC1CCCO1` (stereo not given) was run?
The B-score was “inactive”.

For `CCN(C(=O)COC(=O)C1CCN(S(=O)(=O)c2ccc(C)c(C)c2)CC1)C1CCS(=O)(=O)C1` (stereo not given), which B-score is on record?
The B-score was “inactive”.

For `Cc1ccc(NC(=O)COc2coc(CN3CCc4ccccc4C3)cc2=O)cc1Cl`, which B-score is on record?
The B-score was “inactive”.

`C[N+](C)(CCCCCC[N+](C)(C)CCCN1C(=O)c2cccc3cccc(c23)C1=O)CCCN1C(=O)c2cccc3cccc(c23)C1=O` was tested. Which B-score did it give?
The B-score was “inactive”.

Which B-score does the source give for `COc1ccc2c(c1)SC(C)CC2=O` (stereo not given) here?
The B-score was “inactive”.

Which B-score does the source give for `C/C(=N/NC(=O)c1cc(Cl)ccc1O)C12CC3CC(CC(C3)C1)C2` here?
The B-score was -7.51 (active).

With `O=C(Nc1ccc(C(=O)N2CCOCC2)cc1)Nc1cccc(C(F)(F)F)c1` as the compound, how does the B-score read?
Its B-score is “inactive”.

How did the B-score turn out when `O=C1Nc2ccccc2C12Nc1ccccc1S2` (stereo not given) was run?
The B-score was “inactive”.

Which B-score does the source give for `CCN1C(=O)[C@@H]2[C@@H](c3ccc(-c4ccc(OC)cc4)c(OC)c3)N3CCC[C@@]3(C(=O)OC)[C@@H]2C1=O` here?
Its B-score is “inactive”.

With `CCc1ccc(Nc2n[n+](-c3ccccc3)c(-c3cccc(Cl)c3Cl)s2)cc1` as the compound, how does the B-score read?
The B-score was “inactive”.

For `Cc1n[nH]c(=O)c2c(NC(=O)CSc3ccccc3F)oc(C)c12`, which B-score is on record?
The B-score was “inactive”.

With `COc1cccc(CC2(CO)CCCN(Cc3ccc(OC(F)F)cc3)C2)c1` (stereo not given) as the compound, how does the B-score read?
The B-score was “inactive”.

Which B-score does the source give for `COc1ccc(S(=O)(=O)N2CCCCCC2)cc1C(=O)N(C)Cc1cccc(OC)c1OC` here?
The B-score was “inactive”.

`CS(=O)(=O)N(CC(=O)N1CCN(c2cccc(Cl)c2)CC1)c1ccccc1` was tested. Which B-score did it give?
Its B-score is “inactive”.

With `CC(C)CN(C(=O)COC(=O)c1ccc2ccccc2c1)c1c(N)n(Cc2ccccc2)c(=O)[nH]c1=O` as the compound, how does the B-score read?
Its B-score is “inactive”.

For `Cc1csc(=O)n1CC(=O)OCC(=O)N(CC(C)C)c1c(N)n(Cc2ccccc2)c(=O)[nH]c1=O`, which B-score is on record?
The B-score was “inactive”.

`COc1ccc2c(c1)O/C(=C\c1ccccc1O)C2=O` was tested. Which B-score did it give?
The B-score was “inactive”.

For `Cc1ccc(C(=O)CN2C(=O)NC3(CCc4ccccc43)C2=O)c(C)c1` (stereo not given), which B-score is on record?
The B-score was “inactive”.

With `CCn1c(SCCC(C)C)nnc1-c1c[nH]c2ccccc12` as the compound, how does the B-score read?
The B-score was -5.53 (active).

With `COc1ccc(C(CNC(=O)c2cccc(S(=O)(=O)Nc3ccccc3Cl)c2)N2CCOCC2)cc1` (stereo not given) as the compound, how does the B-score read?
The B-score was “inactive”.

With `CC(=O)N1CCc2c(sc(NC(=O)CCS(=O)(=O)c3ccc(C)cc3)c2C(N)=O)C1` as the compound, how does the B-score read?
Its B-score is “inactive”.

With `CC(C)CN(C(=O)c1ccc2c(c1)OCO2)C1CCS(=O)(=O)C1` (stereo not given) as the compound, how does the B-score read?
Its B-score is “inactive”.

How did the B-score turn out when `CCCCCn1c(=O)[nH]c2cc(C(=O)NCCCN3CCCCC3C)ccc2c1=O` (stereo not given) was run?
Its B-score is -6.4 (active).

How did the B-score turn out when `CN(C)CCCN(C(=O)c1ccc(S(=O)(=O)N2CCCCCC2)cc1)c1nc2cc3c(cc2s1)OCCO3` was run?
The B-score was “inactive”.

For `CCOC(=O)c1cc(C(C)C)sc1NC(=O)COC(=O)c1nccnc1N`, which B-score is on record?
Its B-score is “inactive”.

Which B-score does the source give for `COC(=O)C(C(=O)Nc1cccc(Cl)c1C)C1CCCC1` (stereo not given) here?
Its B-score is -5.46 (active).

For `COc1cc(C(=O)N(C)Cc2cccc(OC)c2OC)ccc1OCC(=O)Nc1cccc(C(F)(F)F)c1`, which B-score is on record?
The B-score was “inactive”.

`Cc1nc2ccccc2c(=O)n1-c1ccc(F)c(NC(=O)c2cccs2)c1` was tested. Which B-score did it give?
Its B-score is “inactive”.

For `COc1ccc(N2CCN(C(=O)COC(=O)c3cccc(S(=O)(=O)Nc4ccccc4OC)c3)CC2)cc1`, which B-score is on record?
Its B-score is “inactive”.

Which B-score does the source give for `O=C(NCC(c1ccco1)N1CCc2ccccc2C1)c1ccccc1Cl` (stereo not given) here?
Its B-score is “inactive”.

`COc1cccc(N2CC(NS(=O)(=O)c3ccc(Cl)cc3)CC2=O)c1` (stereo not given) was tested. Which B-score did it give?
The B-score was “inactive”.

For `CCC(C)c1ccc(O)c(/C=N/O)c1` (stereo not given), which B-score is on record?
The B-score was “inactive”.

How did the B-score turn out when `O=C(Nc1ccncc1)c1ccccc1[N+](=O)[O-]` was run?
The B-score was “inactive”.

Which B-score does the source give for `COc1ccc(C(=O)OCC(=O)c2ccc(Cl)s2)c(OC)c1OC` here?
The B-score was “inactive”.

With `Cc1cccc(CSc2nnc(Cn3c(=O)sc4ccccc43)n2C)c1` as the compound, how does the B-score read?
The B-score was “inactive”.

Which B-score does the source give for `COc1cc(NC(=O)CSC(=S)N2CCCC2)c(OC)cc1Cl` here?
Its B-score is “inactive”.

With `CC(C)c1ccc(S(=O)(=O)N2CCN(C(=O)CN3C(=O)NC(C)(c4ccccc4)C3=O)CC2)cc1` (stereo not given) as the compound, how does the B-score read?
Its B-score is “inactive”.

With `CCN(CC(=O)Nc1c(F)cccc1F)C(=O)C1CCC1` as the compound, how does the B-score read?
Its B-score is “inactive”.

How did the B-score turn out when `CN(Cc1ccccc1F)C(=O)C(Cc1ccccc1)NC(=O)c1ccccc1` (stereo not given) was run?
The B-score was “inactive”.

Which B-score does the source give for `CC12CCC(=O)N1C(C(=O)Nc1ccc(F)c(F)c1F)CS2` (stereo not given) here?
The B-score was “inactive”.

`FC(F)(F)c1cccc(NC(=S)Nc2cccc(Cl)c2)c1` was tested. Which B-score did it give?
Its B-score is -9.9 (active).

`O=C(CCCCO)c1ccc(O)c(Cl)c1` was tested. Which B-score did it give?
The B-score was “inactive”.

`CN(CCO)c1ccc(/C=N/Nc2nncc3ccccc23)cc1` was tested. Which B-score did it give?
The B-score was “inactive”.

For `O=C(NCCCn1ccnc1)C(=O)c1cn(CC(=O)N2CCCCCC2)c2ccccc12`, which B-score is on record?
Its B-score is -6.23 (active).
